Here are results for one compound from ChEMBL document CHEMBL1961873, “Compounds: GSK PKIS; Assays: Nanosyn kinase panel” (2012).

The target of assay [1] is Sphingosine kinase 1 (Homo sapiens) (UniProt Q9NYA1). The note with it: at 1 µM.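 Further: mean SPHK1 inhibition value reported from the GSK PKIS kinase panel screen.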
Assay [2] addresses T1, Sphingosine kinase 2 (Homo sapiens) (UniProt Q9NRA0).
T1 sequence (whole entry): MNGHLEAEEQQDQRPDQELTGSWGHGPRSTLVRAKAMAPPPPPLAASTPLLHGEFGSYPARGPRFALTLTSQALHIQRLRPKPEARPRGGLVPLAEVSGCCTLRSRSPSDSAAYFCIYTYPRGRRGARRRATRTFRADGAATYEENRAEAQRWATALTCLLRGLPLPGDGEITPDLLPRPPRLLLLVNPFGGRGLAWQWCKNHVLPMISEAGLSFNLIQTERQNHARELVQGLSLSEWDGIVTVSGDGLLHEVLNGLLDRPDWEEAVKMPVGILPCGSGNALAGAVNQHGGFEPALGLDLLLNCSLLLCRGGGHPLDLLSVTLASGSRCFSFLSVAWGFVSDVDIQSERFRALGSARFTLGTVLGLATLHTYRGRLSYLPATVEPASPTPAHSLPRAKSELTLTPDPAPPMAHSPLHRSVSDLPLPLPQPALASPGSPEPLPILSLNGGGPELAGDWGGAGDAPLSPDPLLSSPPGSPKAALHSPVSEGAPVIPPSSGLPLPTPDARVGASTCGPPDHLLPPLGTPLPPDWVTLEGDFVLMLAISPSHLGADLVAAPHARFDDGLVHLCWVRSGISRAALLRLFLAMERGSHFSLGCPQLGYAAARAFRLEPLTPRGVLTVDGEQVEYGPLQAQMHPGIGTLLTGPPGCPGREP
The note with it: at 0.1 µM.

Assay [3] addresses T1, Sphingosine kinase 2 (Homo sapiens). The note with it: at 1 µM.
Assay [4] deals with Casein kinase II subunit alpha (Homo sapiens) (UniProt P68400). The note with it: at 0.1 µM.
Casein kinase II subunit alpha (Homo sapiens), sequence (P68400 whole entry, looked up): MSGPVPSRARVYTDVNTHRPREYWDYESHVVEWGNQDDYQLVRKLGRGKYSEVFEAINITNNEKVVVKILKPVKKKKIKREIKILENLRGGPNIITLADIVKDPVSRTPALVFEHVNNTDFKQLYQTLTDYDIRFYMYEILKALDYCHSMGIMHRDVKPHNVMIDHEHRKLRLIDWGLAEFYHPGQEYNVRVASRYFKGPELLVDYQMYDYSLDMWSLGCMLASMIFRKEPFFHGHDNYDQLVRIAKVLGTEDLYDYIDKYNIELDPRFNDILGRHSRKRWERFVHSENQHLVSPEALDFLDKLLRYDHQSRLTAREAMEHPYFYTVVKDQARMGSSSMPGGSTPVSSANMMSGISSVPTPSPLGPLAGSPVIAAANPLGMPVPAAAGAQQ
Assay [5] has the same target. The note with it: at 1 µM.
Assay [6] addresses T2, Inhibitor of nuclear factor kappa-B kinase subunit alpha (Homo sapiens) (UniProt O15111).
T2 sequence (whole entry): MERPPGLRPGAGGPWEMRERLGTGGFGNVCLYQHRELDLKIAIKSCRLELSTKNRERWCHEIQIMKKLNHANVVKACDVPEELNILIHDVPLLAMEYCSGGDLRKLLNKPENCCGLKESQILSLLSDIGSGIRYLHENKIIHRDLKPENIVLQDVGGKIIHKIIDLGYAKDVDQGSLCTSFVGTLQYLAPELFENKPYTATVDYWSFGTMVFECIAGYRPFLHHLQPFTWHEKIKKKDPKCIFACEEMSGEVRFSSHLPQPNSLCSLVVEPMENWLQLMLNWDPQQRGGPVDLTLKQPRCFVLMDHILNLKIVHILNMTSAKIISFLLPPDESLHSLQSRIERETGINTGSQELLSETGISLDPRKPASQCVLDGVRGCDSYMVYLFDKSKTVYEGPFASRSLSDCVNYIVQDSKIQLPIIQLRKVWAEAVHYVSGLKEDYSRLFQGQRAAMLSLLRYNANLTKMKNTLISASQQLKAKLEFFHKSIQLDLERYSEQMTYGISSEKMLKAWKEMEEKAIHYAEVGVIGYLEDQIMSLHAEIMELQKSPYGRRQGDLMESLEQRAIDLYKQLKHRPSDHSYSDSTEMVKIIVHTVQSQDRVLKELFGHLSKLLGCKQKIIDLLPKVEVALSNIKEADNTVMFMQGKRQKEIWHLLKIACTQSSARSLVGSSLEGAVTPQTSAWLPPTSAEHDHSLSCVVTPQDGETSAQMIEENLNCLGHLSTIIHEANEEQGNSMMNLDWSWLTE
The note with it: at 0.1 µM.

Assay [7] deals with T2, Inhibitor of nuclear factor kappa-B kinase subunit alpha (Homo sapiens). The note with it: at 1 µM.
The target in assay [8] is T3, Inhibitor of nuclear factor kappa-B kinase subunit beta (Homo sapiens) (UniProt O14920).
T3 sequence (whole entry): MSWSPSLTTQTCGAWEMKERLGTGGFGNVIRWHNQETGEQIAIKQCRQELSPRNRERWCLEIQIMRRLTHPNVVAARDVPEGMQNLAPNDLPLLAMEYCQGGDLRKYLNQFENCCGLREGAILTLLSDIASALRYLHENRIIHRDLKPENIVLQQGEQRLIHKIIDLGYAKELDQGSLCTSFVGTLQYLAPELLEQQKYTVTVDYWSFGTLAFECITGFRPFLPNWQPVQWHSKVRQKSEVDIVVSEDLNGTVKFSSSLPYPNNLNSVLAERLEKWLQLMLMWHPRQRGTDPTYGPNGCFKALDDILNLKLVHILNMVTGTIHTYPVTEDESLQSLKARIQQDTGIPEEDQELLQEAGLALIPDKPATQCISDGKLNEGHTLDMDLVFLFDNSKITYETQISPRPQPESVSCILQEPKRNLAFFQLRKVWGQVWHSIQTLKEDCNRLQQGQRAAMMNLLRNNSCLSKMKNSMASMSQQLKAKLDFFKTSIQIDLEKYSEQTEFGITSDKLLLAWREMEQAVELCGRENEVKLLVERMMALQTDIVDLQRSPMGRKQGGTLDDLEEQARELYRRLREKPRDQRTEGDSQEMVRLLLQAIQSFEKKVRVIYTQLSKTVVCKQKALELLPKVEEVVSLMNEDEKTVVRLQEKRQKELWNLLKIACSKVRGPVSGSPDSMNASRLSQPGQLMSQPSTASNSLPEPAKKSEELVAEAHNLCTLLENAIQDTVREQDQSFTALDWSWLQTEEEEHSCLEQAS
The note with it: at 0.1 µM.

The target of assay [9] is T3, Inhibitor of nuclear factor kappa-B kinase subunit beta (Homo sapiens). The note with it: at 1 µM.
In assay [10] the target is T4, Inhibitor of nuclear factor kappa-B kinase subunit epsilon (Homo sapiens) (UniProt Q14164).
T4 sequence (whole entry): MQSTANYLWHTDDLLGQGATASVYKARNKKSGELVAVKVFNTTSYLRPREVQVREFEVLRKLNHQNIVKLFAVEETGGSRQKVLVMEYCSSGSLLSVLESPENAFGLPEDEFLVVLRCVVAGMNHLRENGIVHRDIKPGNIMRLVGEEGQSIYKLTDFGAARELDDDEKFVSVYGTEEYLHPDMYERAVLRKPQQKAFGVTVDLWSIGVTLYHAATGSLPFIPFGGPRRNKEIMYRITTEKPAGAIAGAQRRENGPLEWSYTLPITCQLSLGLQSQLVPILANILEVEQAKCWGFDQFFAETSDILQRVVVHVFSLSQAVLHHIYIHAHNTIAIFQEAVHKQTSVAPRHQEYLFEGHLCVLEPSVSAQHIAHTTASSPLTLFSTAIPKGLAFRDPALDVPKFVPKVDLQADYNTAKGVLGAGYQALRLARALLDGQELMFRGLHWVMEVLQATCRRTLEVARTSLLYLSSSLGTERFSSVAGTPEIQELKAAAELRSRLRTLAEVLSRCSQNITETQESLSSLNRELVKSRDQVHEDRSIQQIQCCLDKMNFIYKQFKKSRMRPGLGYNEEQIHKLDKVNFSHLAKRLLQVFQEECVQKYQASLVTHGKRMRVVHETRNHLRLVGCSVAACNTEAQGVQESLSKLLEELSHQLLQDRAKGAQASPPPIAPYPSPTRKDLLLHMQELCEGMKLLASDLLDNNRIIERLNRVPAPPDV
The note with it: at 0.1 µM.

Assay [11] concerns the target T4, Inhibitor of nuclear factor kappa-B kinase subunit epsilon (Homo sapiens). The note with it: at 1 µM.
In assay [12] the target is T5, Serine/threonine-protein kinase Nek1 (Homo sapiens) (UniProt Q96PY6).
T5 sequence (whole entry): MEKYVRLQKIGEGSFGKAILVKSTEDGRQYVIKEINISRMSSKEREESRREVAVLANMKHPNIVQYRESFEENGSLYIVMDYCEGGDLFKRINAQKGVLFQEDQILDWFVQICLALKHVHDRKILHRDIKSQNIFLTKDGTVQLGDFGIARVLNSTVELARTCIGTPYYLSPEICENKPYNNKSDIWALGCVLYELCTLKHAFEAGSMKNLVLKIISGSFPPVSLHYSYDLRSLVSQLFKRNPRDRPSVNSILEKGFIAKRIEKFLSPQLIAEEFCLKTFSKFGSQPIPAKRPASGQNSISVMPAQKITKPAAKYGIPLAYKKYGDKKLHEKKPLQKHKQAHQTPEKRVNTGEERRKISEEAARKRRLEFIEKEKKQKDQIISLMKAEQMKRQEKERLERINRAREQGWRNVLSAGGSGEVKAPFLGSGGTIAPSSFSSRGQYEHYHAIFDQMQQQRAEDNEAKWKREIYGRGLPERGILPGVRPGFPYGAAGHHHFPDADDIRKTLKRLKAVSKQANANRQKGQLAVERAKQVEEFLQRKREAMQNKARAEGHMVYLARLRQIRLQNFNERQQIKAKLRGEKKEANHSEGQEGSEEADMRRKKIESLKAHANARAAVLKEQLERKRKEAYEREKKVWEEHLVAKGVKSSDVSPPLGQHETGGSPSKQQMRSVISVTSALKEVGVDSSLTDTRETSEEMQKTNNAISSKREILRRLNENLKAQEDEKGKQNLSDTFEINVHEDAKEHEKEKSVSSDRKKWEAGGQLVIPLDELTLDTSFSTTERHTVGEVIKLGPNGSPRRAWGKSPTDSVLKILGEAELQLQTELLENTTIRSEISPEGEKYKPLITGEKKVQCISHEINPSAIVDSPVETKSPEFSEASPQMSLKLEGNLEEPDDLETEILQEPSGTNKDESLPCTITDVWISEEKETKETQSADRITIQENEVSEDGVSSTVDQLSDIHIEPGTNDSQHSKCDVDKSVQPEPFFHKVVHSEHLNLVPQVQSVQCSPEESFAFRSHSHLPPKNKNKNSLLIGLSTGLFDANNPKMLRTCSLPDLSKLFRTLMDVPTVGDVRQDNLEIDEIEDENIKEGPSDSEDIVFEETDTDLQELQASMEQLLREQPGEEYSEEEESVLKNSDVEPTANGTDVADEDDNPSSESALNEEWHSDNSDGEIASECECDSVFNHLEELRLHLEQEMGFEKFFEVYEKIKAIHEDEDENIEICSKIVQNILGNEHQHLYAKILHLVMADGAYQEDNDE
The note with it: at 0.1 µM.

Assay [13] deals with T5, Serine/threonine-protein kinase Nek1 (Homo sapiens). The note with it: at 1 µM.
Assay [14] has as its target T6, Serine/threonine-protein kinase Nek2 (Homo sapiens) (UniProt P51955).
T6 sequence (whole entry): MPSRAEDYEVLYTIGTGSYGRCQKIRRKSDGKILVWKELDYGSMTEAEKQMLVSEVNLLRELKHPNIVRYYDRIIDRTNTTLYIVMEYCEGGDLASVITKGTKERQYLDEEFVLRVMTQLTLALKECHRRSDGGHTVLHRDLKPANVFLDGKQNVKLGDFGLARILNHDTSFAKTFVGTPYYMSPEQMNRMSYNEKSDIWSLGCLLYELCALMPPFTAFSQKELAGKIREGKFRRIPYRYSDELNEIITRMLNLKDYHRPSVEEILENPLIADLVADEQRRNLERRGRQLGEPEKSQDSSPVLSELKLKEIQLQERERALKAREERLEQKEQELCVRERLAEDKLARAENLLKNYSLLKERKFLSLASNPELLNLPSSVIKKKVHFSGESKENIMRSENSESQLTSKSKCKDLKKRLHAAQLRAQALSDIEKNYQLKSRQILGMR
The note with it: at 0.1 µM.

In assay [15] the target is T6, Serine/threonine-protein kinase Nek2 (Homo sapiens). The note with it: at 1 µM.
The target of assay [16] is Serine/threonine-protein kinase Nek6 (Homo sapiens) (UniProt Q9HC98). The note with it: at 0.1 µM.
Serine/threonine-protein kinase Nek6 (Homo sapiens), sequence (Q9HC98 whole entry): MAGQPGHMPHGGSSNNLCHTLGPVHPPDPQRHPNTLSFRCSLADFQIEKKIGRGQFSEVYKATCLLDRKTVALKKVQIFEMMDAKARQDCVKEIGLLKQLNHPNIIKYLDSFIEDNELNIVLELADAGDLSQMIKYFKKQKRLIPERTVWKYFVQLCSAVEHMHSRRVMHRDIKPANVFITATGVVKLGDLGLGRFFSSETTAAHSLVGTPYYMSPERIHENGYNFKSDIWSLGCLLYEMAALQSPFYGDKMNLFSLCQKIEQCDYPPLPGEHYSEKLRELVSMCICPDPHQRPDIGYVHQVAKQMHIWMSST
Assay [17] shares this target. The note with it: at 1 µM.
The target in assay [18] is Serine/threonine-protein kinase Nek7 (Homo sapiens) (UniProt Q8TDX7). The note with it: at 0.1 µM.
Serine/threonine-protein kinase Nek7 (Homo sapiens), sequence (Q8TDX7 whole entry, looked up): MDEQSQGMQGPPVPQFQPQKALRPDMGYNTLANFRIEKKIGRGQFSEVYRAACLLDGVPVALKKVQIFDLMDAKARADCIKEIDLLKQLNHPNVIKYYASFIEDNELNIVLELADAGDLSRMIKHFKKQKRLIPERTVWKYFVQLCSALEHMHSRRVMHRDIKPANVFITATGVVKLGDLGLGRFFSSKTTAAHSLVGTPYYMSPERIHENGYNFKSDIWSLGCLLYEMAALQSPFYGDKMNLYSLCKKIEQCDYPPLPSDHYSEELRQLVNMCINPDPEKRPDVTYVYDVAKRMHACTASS
Assay [19] shares this target. The note with it: at 1 µM.
Assay [20] has as its target T7, Serine/threonine-protein kinase Nek9 (Homo sapiens) (UniProt Q8TD19).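 Further: reported value is the mean percent inhibition of NEK9.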
T7 sequence (whole entry): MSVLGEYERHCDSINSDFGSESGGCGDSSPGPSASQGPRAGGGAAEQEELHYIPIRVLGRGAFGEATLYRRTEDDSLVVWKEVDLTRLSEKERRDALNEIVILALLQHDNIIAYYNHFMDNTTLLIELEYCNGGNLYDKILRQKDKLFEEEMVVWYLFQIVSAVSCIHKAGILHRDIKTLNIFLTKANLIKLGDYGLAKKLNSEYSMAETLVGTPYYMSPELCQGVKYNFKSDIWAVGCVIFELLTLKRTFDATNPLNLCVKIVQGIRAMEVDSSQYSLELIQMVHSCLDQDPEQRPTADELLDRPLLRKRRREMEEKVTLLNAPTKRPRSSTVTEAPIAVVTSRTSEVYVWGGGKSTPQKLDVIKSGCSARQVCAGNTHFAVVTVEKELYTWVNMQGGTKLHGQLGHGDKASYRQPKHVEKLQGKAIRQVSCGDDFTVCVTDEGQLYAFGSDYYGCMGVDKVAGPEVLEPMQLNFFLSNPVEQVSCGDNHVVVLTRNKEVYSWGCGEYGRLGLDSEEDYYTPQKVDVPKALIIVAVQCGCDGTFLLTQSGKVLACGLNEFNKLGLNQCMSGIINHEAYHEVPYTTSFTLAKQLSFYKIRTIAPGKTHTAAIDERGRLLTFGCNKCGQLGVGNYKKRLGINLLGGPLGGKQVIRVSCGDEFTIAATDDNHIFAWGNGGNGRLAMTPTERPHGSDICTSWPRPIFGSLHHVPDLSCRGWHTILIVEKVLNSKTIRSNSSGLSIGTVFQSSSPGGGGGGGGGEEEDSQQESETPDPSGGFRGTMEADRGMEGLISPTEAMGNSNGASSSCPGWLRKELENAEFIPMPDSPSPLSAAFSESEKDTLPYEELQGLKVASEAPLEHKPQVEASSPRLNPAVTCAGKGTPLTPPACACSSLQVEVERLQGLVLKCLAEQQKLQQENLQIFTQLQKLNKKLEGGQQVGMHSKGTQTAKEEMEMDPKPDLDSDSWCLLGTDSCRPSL
The note with it: at 0.1 µM.

The inhibition is the drop in the measured response relative to a control, in per cent.

Sphingosine kinase 1 (Homo sapiens), sequence (Q9NYA1 whole entry): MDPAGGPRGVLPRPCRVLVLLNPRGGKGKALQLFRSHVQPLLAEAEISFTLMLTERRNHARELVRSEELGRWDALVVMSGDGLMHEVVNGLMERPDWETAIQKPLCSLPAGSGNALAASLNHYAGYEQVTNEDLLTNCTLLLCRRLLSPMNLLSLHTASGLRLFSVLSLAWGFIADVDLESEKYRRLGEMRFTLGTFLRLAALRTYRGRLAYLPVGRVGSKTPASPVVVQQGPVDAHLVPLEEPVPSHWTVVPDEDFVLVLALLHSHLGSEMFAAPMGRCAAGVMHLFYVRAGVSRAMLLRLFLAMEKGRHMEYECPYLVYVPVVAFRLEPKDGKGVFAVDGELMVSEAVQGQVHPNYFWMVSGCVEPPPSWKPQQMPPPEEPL

For the compound `CS(=O)(=O)CCNCc1ccoc1-c1ccc2ncnc(Nc3ccc(OCc4ccccc4)cc3)c2c1`, the inhibition in [1] is 5.32%; in assay [2], 1.37%; in assay [3], 1.07%; in assay [4], 2.14%; in assay [5], 1.94%; in [6] it was 1.95%. For the same compound, the inhibition in assay [7] is 8.23%; in assay [8] it was -1.24%; in assay [9], 0.42%; in assay [10], -0.44%; in assay [11] it was 0.42%; in assay [12], 0.71%. Also, the inhibition was 2.1% in assay [13]; 1.71% in [14]; 0.9% in assay [15]; 1.71% in assay [16]; 0.7% in assay [17]; 0.9% in [18]. Besides, the results for the inhibition in [19] and in [20] were 1.09% and -0.36%, respectively.
